Test results published in PubChem BioAssay (Tox21).
Results filed as inconclusive are left out. Where a call stands in place of a potency, no number is given. A structure can be active in one record and inactive in another. Calls of active or inactive are those of the source. Unless noted, the call rests on the fitted dose curve. Positions of bridges follow the written chain, without caps; N, C: chain ends. Non-standard residues stand in square brackets, D forms with d. Residues, ends and D or L forms follow the SMILES beside them. *: point of attachment. Dab(CH2SO3H) = N[C@@H](CCNCS(=O)(=O)O)C(=O)O; X3 = CC[C@@H](C)CCCCC(=O)*; Dab = NCC[C@H](N)C(=O)O

Target: Estrogen receptor (Homo sapiens) (UniProt P03372)
Assay: qHTS assay to identify small molecule agonists of the estrogen receptor alpha (ER-alpha) signaling pathway using the BG1 cell line (AID 743079; active means well fitted activation curve with a large enough effect in the repeat runs; further: nearly all actives have a fitted effect of over 20% in size)
Details: BG1Luc4E2 cells, ERE-luciferase agonist, 22 h; series mostly up to 70.3 µM
Potency means the concentration at half of the fitted maximal effect.

Estrogen receptor (Homo sapiens), sequence (P03372 whole entry, looked up): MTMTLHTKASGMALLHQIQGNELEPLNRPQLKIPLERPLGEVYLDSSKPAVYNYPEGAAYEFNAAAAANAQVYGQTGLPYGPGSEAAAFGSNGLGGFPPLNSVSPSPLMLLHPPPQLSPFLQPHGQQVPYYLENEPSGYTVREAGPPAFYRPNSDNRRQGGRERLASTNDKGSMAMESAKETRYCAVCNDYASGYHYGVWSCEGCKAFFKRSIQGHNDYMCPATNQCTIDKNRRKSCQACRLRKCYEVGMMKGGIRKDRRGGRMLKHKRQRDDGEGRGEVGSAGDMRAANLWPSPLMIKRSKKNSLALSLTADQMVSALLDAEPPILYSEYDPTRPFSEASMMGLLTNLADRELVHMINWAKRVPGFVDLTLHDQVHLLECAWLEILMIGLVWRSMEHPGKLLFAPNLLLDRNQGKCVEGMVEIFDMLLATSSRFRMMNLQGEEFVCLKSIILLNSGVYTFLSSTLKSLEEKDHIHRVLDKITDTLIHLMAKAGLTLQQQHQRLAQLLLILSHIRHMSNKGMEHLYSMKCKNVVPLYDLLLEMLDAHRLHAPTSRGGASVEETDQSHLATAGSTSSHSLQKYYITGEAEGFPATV

**Q.** For `CC[C@H]1OC(=O)[C@H](C)C(=O)[C@H](C)[C@@H](O[C@@H]2O[C@H](C)C[C@H](N(C)C)[C@H]2O)[C@](C)(OC)C[C@@H](C)C(=O)[C@H](C)[C@H]2N(CCCCn3cnc(-c4cccnc4)c3)C(=O)O[C@]12C`, which Potency is on record?
**A.** The Potency was “inactive”.

**Q.** For `O=P(O)(O)OP(=O)(O)OP(=O)(O)O`, which Potency is on record?
**A.** Its Potency is “inactive”.

**Q.** With `NC[C@@H]1CC[C@@H](N)[C@@H](O[C@H]2[C@H](O)[C@@H](O[C@H]3O[C@H](CO)[C@@H](O)[C@H](N)[C@H]3O)[C@H](N)C[C@@H]2N)O1` as the molecule, how does the Potency read?
**A.** Its Potency is 11.9 µM (active).

**Q.** Which Potency does the source give for `CC(=O)OCC(=O)[C@@]1(O)CC[C@H]2[C@@H]3CCC4=CC(=O)CC[C@]4(C)C3=CC[C@@]21C` here?
**A.** The Potency was 29.8 µM (active).

**Q.** Which Potency does the source give for `CC12CCC(C[N+](C)(CCC[N+](C)(C)C)C1)C2(C)C` (stereo not drawn) here?
**A.** Its Potency is “inactive”.

**Q.** With `O=C1c2c(O)cccc2[C@H]([C@@H]2O[C@H](CO)[C@@H](O)[C@H](O)[C@H]2O)c2cc(CO)cc(O)c21` as the molecule, how does the Potency read?
**A.** The Potency was 13.3 µM (active) and inactive.

**Q.** With `NCC(O)CC(=O)O` (stereo not drawn) as the molecule, how does the Potency read?
**A.** Its Potency is 16.8 µM (active).

**Q.** For `CCOc1ccc(S(=O)(=O)O)c2cccnc12`, which Potency is on record?
**A.** Its Potency is 6.68 µM (active).

**Q.** With `CC12CCC(C1)C(C)(C)C2=O` (stereo not drawn) as the molecule, how does the Potency read?
**A.** The Potency was “inactive”.

**Q.** With `CN1C(=O)C[C@@H](C(=O)N[C@@H](Cc2cnc[nH]2)C(=O)N2CCC[C@H]2C(N)=O)NC1=O` as the molecule, how does the Potency read?
**A.** The Potency was “inactive”.

**Q.** Which Potency does the source give for `NC[C@H]1O[C@H](O[C@H]2[C@H](O)[C@@H](O[C@H]3O[C@H](CO)[C@@H](O)[C@H](N)[C@H]3O)[C@H](N)C[C@@H]2N)[C@H](N)C[C@@H]1O` here?
**A.** Its Potency is “inactive”.

**Q.** Which Potency does the source give for `CC1(C)S[C@@H]2[C@H](NC(=O)[C@@H](NC(=O)N3CCNC3=O)c3ccccc3)C(=O)N2[C@H]1C(=O)O` here?
**A.** The Potency was “inactive”.

**Q.** With `CC(C)Cc1ccc([C@H](C)C(=O)O)cc1` as the molecule, how does the Potency read?
**A.** Its Potency is “inactive”.

**Q.** For `FC(F)(F)C(F)(F)C(F)(F)C(F)(F)C(F)(F)F`, which Potency is on record?
**A.** The Potency was “inactive”.

**Q.** Which Potency does the source give for `COc1ccc(/C=N/NC(=O)c2ccncc2)c(C(=O)O)c1OC` here?
**A.** Its Potency is “inactive”.

**Q.** With `CC[C@H](C)C(=O)O[C@H]1CCC=C2C=C[C@H](C)[C@H](CC[C@@H]3C[C@@H](O)CC(=O)O3)[C@H]21` as the molecule, how does the Potency read?
**A.** Its Potency is “inactive”.

**Q.** For `C/C=C/C1=C(C(=O)O)N2C(=O)[C@@H](NC(=O)[C@H](N)c3ccc(O)cc3)[C@H]2SC1`, which Potency is on record?
**A.** The Potency was “inactive”.

**Q.** For `O=C1C2CC3CC1CC(O)(C3)C2`, which Potency is on record?
**A.** Its Potency is “inactive”.

**Q.** Which Potency does the source give for `CC[C@@H](C)CCCCC(=O)N[C@@H](CCNCS(=O)(=O)O)C(=O)N[C@H](C(=O)N[C@@H](CCNCS(=O)(=O)O)C(=O)N[C@H]1CCNC(=O)[C@H]([C@@H](C)O)NC(=O)[C@H](CCNCS(=O)(=O)O)NC(=O)[C@H](CCNCS(=O)(=O)O)NC(=O)[C@H](CC(C)C)NC(=O)[C@@H](CC(C)C)NC(=O)[C@H](CCNCS(=O)(=O)O)NC1=O)[C@@H](C)O` (X3-[Dab(CH2SO3H)]T[Dab(CH2SO3H)][Dab][Dab(CH2SO3H)][dL]L[Dab(CH2SO3H)][Dab(CH2SO3H)]T; lactam 4-C) here?
**A.** Its Potency is “inactive”.

**Q.** For `CCCCCCCCCC[N+](C)(CCCCCCCCCC)CCC[Si](OC)(OC)OC`, which Potency is on record?
**A.** The Potency was “inactive”.

**Q.** For `O=C1CCC(c2ccc(-n3ccnc3)cc2)=NN1`, which Potency is on record?
**A.** Its Potency is “inactive”.

System: not listed separately
Assay: qHTS assay to identify small molecule antagonists of the estrogen receptor alpha (ER-alpha) signaling pathway using the BG1 cell line (AID 743080);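 further: BG1 cells stimulated with 17beta-estradiol alongside compound; nearly all actives have a fitted effect of over 25% in size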
Details: BG1Luc4E2 ERE-luciferase antagonist mode, luminescence; series mostly up to 70.3 µM
Summary of the method: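 Seeding, 24 h rest, compound transfer from DMSO, 17beta-estradiol addition, 21.5 h incubation, CellTiter-Fluor (30 min, 37 C), then ONE-Glo (30 min, room temperature): this sequence was run on BG1-Luc-4E2 reporter cells.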

**Q.** With `CC[C@H]1OC(=O)[C@H](C)C(=O)[C@H](C)[C@@H](O[C@@H]2O[C@H](C)C[C@H](N(C)C)[C@H]2O)[C@](C)(OC)C[C@@H](C)C(=O)[C@H](C)[C@H]2N(CCCCn3cnc(-c4cccnc4)c3)C(=O)O[C@]12C` as the molecule, how does the Potency read?
**A.** Its Potency is “inactive”.

**Q.** With `O=P(O)(O)OP(=O)(O)OP(=O)(O)O` as the molecule, how does the Potency read?
**A.** Its Potency is “inactive”.

**Q.** With `NC[C@@H]1CC[C@@H](N)[C@@H](O[C@H]2[C@H](O)[C@@H](O[C@H]3O[C@H](CO)[C@@H](O)[C@H](N)[C@H]3O)[C@H](N)C[C@@H]2N)O1` as the molecule, how does the Potency read?
**A.** The Potency was “inactive”.

**Q.** Which Potency does the source give for `CC(=O)OCC(=O)[C@@]1(O)CC[C@H]2[C@@H]3CCC4=CC(=O)CC[C@]4(C)C3=CC[C@@]21C` here?
**A.** The Potency was “inactive”.

**Q.** For `CN1CCN(CCCN2c3ccccc3Sc3ccc(Cl)cc32)CC1`, which Potency is on record?
**A.** The Potency was “inactive”.

**Q.** Which Potency does the source give for `CC12CCC(C[N+](C)(CCC[N+](C)(C)C)C1)C2(C)C` (stereo not drawn) here?
**A.** Its Potency is “inactive”.

**Q.** With `O=C1c2c(O)cccc2[C@H]([C@@H]2O[C@H](CO)[C@@H](O)[C@H](O)[C@H]2O)c2cc(CO)cc(O)c21` as the molecule, how does the Potency read?
**A.** The Potency was “inactive”.

**Q.** With `NCC(O)CC(=O)O` (stereo not drawn) as the molecule, how does the Potency read?
**A.** The Potency was “inactive”.

**Q.** Which Potency does the source give for `CCOc1ccc(S(=O)(=O)O)c2cccnc12` here?
**A.** Its Potency is “inactive”.

**Q.** For `CC12CCC(C1)C(C)(C)C2=O` (stereo not drawn), which Potency is on record?
**A.** The Potency was “inactive”.

**Q.** For `CN1C(=O)C[C@@H](C(=O)N[C@@H](Cc2cnc[nH]2)C(=O)N2CCC[C@H]2C(N)=O)NC1=O`, which Potency is on record?
**A.** The Potency was “inactive”.

**Q.** Which Potency does the source give for `NC[C@H]1O[C@H](O[C@H]2[C@H](O)[C@@H](O[C@H]3O[C@H](CO)[C@@H](O)[C@H](N)[C@H]3O)[C@H](N)C[C@@H]2N)[C@H](N)C[C@@H]1O` here?
**A.** The Potency was “inactive”.

**Q.** For `CC1(C)S[C@@H]2[C@H](NC(=O)[C@@H](NC(=O)N3CCNC3=O)c3ccccc3)C(=O)N2[C@H]1C(=O)O`, which Potency is on record?
**A.** Its Potency is “inactive”.

**Q.** Which Potency does the source give for `CC(C)Cc1ccc([C@H](C)C(=O)O)cc1` here?
**A.** The Potency was “inactive”.

**Q.** Which Potency does the source give for `FC(F)(F)C(F)(F)C(F)(F)C(F)(F)C(F)(F)F` here?
**A.** Its Potency is “inactive”.

**Q.** For `COc1ccc(/C=N/NC(=O)c2ccncc2)c(C(=O)O)c1OC`, which Potency is on record?
**A.** The Potency was “inactive”.

**Q.** With `C/C=C/C1=C(C(=O)O)N2C(=O)[C@@H](NC(=O)[C@H](N)c3ccc(O)cc3)[C@H]2SC1` as the molecule, how does the Potency read?
**A.** The Potency was “inactive”.

**Q.** For `O=C1C2CC3CC1CC(O)(C3)C2`, which Potency is on record?
**A.** The Potency was “inactive”.

**Q.** For `COC(=O)C[C@](O)(CCCC(C)(C)O)C(=O)O[C@@H]1C(OC)=CC23CCCN2CCc2cc4c(cc2[C@H]13)OCO4` (stereo partly drawn), which Potency is on record?
**A.** The Potency was 0.168 µM (active).

**Q.** Which Potency does the source give for `CC[C@@H](C)CCCCC(=O)N[C@@H](CCNCS(=O)(=O)O)C(=O)N[C@H](C(=O)N[C@@H](CCNCS(=O)(=O)O)C(=O)N[C@H]1CCNC(=O)[C@H]([C@@H](C)O)NC(=O)[C@H](CCNCS(=O)(=O)O)NC(=O)[C@H](CCNCS(=O)(=O)O)NC(=O)[C@H](CC(C)C)NC(=O)[C@@H](CC(C)C)NC(=O)[C@H](CCNCS(=O)(=O)O)NC1=O)[C@@H](C)O` (X3-[Dab(CH2SO3H)]T[Dab(CH2SO3H)][Dab][Dab(CH2SO3H)][dL]L[Dab(CH2SO3H)][Dab(CH2SO3H)]T; lactam 4-C) here?
**A.** The Potency was “inactive”.

**Q.** For `CCCCCCCCCC[N+](C)(CCCCCCCCCC)CCC[Si](OC)(OC)OC`, which Potency is on record?
**A.** The Potency was “inactive”.

**Q.** For `O=C1CCC(c2ccc(-n3ccnc3)cc2)=NN1`, which Potency is on record?
**A.** Its Potency is “inactive”.
